Experimental data: article PMC5540273 (PLoS ONE, 2017)
Read-outs that look alike come from different tables or passages of the source.

How the values were obtained:
CDK8 = settings: concentration: 1 μM, replicates: in singlicate; n = 1
CDK9 = settings: concentration: 1 μM, replicates: in singlicate; n = 1
CDKL1 = settings: concentration: 1 μM, replicates: in singlicate; n = 1
CDKL2 = settings: concentration: 1 μM, replicates: in singlicate; n = 1
CDKL3 = settings: concentration: 1 μM, replicates: in singlicate; n = 1
CDKL5 = settings: concentration: 1 μM, replicates: in singlicate; n = 1
CHEK1 = settings: concentration: 1 μM, replicates: in singlicate; n = 1
CHEK2 = settings: concentration: 1 μM, replicates: in singlicate; n = 1
CIT = settings: n = 1
CLK1 = settings: concentration: 1 μM, replicates: in singlicate; n = 1
[1] = concentration: 1 μM, replicates: in singlicate
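Further: KINOMEscan kinase panel screen.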

Row | SMILES | %Inh (CDK8) [%] | %Inh (CDK9) [%] | %Inh (CDKL1) [%] | %Inh (CDKL2) [%] | %Inh (CDKL3) [%] | %Inh (CDKL5) [%] | %Inh (CHEK1) [%] | %Inh (CHEK2) [%] | %Inh (CIT; [1]) [%] | %Inh (CLK1) [%] | %Inh (CIT; 1 µM) [%]
1 | Cc1cccc(Nc2nc(N[C@H]3CCNC3)ncc2C(N)=O)c1.Cl [GSK2197149] | 0 | 7 | 12 | 7 | 0 | 0 | 52 | 71 | 76 | 51 | –
2 | Oc1cc(Nc2ccnc3cc(I)ccc23)ccc1F [GW552771] | 23 | 0 | 0 | 30 | 0 | 0 | 2 | 4 | 30 | 8 | –
3 | COc1ccc(CNC(=O)NC2CCN(c3ccnc(Nc4ccc(F)cc4)n3)CC2)cc1 [GSK1379788] | 45 | 0 | 9 | 22 | 0 | 0 | 0 | 34 | 28 | 13 | –
4 | O=C(Nc1cccc(-c2nn3ccccc3c2-c2ccnc(Nc3cccc(C(F)(F)F)c3)n2)c1)c1c(F)cccc1F [GSK292658] | 14 | 0 | 0 | 24 | 0 | 0 | 10 | 0 | 44 | 23 | –
5 | COc1cccc(C(=O)Nc2cccc(Oc3ccc4nc(NC(=O)C5CC5)cn4n3)c2)c1 | 38 | 0 | 58 | 26 | 7 | 0 | 15 | 0 | 96.5 | 30 | –
6 | COc1cc(Nc2ncc3c(C)nc(-c4cc5ccccc5[nH]4)n3n2)cc(OC)c1OC [GW869516] | 44 | 0 | 46 | 1 | 8 | 0 | 0 | 0 | 100 | 88 | –
7 | O=c1[nH]cc(-c2ccc(N3CCOCC3)cc2)c2sc(-c3cn[nH]c3)cc12 [GSK2276055] | 0 | 71 | 11 | 0 | 0 | 0 | 0 | 14 | 92.1 | 90 | –
8 | CCn1c(-c2nonc2N)nc2c(C#CC(C)(C)O)ncc(OCCCCN)c21.O=C(O)C(F)(F)F.O=C(O)C(F)(F)F [GSK507274] | 0 | 0 | 0 | 53 | 0 | 10 | 2 | 0 | – | 21 | 100
9 | Cc1ccc(F)c(C(=O)Nc2cccc(-c3nn4ccccc4c3-c3ccnc(Nc4cccc(F)c4)n3)c2)c1F [GSK361061] | 15 | 0 | 2 | 31 | 0 | 5 | 6 | 0 | 9 | 32 | –
10 | Nc1ncc(-c2cccnc2)c2scc(-c3ccc4c(c3)CCN4C(=O)Cc3ccccc3)c12 [GSK683281] | 36 | 0 | 26 | 29 | 0 | 7 | 18 | 0 | 49 | 36 | –
11 | Nc1ncnc2c1nc(-c1ccccc1)n2-c1ccccc1 [SKF-97293] | 0 | 0 | 3 | 0 | 7 | 14 | 4 | 11 | 11 | 15 | –
12 | Clc1ccc(-c2nn3ncccc3c2-c2ccnc(Nc3ccc4c(c3)OCCO4)n2)cc1 [GW829116] | 20 | 0 | 0 | 4 | 0 | 0 | 0 | 2 | 89 | 0 | –
13 | Nc1n[nH]c2cnc(-c3ccccc3)cc12 [SB-642124] | 0 | 53 | 1 | 58 | 0 | 0 | 0 | 0 | 19 | 69 | –
14 | COc1cc(Nc2nccc(-c3c(-c4cccc(NC(=O)c5c(F)cccc5F)c4)nn4ncccc34)n2)cc(OC)c1OC [GSK327238] | 4 | 0 | 20 | 13 | 62 | 10 | 0 | 14 | 71 | 23 | –
15 | COc1cc(Nc2nccc(N3CCC(NC(=O)c4cc5ccccc5s4)C3)n2)cc(OC)c1OC (stereo not shown) [GSK1379760] | 38 | 5 | 11 | 43 | 13 | 1 | 0 | 16 | 0 | 4 | –
16 | CN(c1ccc(NC(=O)Nc2cc(C(F)(F)F)ccc2F)cc1)c1ccnc(Nc2ccc(S(N)(=O)=O)cc2)n1 [GW809893] | 98.9 | 93.5 | 80 | 99.9 | 99.4 | 26 | 0 | 20 | 57 | 47 | –

Row | SMILES | %Inh (CDK8) [%] | %Inh (CDK9) [%] | %Inh (CDKL1) [%] | %Inh (CDKL2) [%] | %Inh (CDKL3) [%] | %Inh (CDKL5) [%] | %Inh (CHEK1) [%] | %Inh (CHEK2) [%] | %Inh (CIT; [1]) [%] | %Inh (CLK1) [%] | %Inh (CIT; 1 µM) [%]
17 | CC(=O)Nc1nc2cnc(Nc3cc(NC(=O)c4cccc(C5(C#N)CC5)c4Cl)ccc3C)nc2s1 | 21 | 0 | 5 | 36 | 24 | 0 | 0 | 4 | 62 | 0 | –
18 | CC(=O)N1CCN(c2ccc(Nc3nccc(-c4sc(C(C)C)nc4-c4cccc(NS(=O)(=O)c5cccc(Cl)c5)c4)n3)cn2)CC1 [GSK1660437] | 7 | 68 | 31 | 99 | 0 | 73 | 1 | 0 | 71 | 11 | –
19 | CCc1ccc(-c2ccc3c(c2)-c2c(cnn2C)S(=O)(=O)N3C)cc1 | 0 | 0 | 0 | 0 | 20 | 0 | 0 | 0 | 8 | 22 | –
20 | Cc1ccc(C(=O)Nc2ccc(Nc3ccnc4cc(-c5nccs5)ccc34)cc2O)cc1.Cl [GW494702] | 23 | 0 | 0 | 28 | 2 | 0 | 4 | 33 | 36 | 1 | –
21 | COc1cccc(C2=C(Nc3ccc(Cl)c(C(=O)O)c3)C(=O)NC2=O)c1 [SB-390769] | 0 | 0 | 47 | 25 | 100 | 6 | 0 | 0 | 40 | 12 | –
22 | Cl.Cl.NCC(NCc1ccc(-c2ccnc3[nH]ccc23)s1)c1ccccc1 (stereo not shown) [GSK1321565] | 39 | 0 | 0 | 13 | 0 | 0 | 0 | 33 | 93 | 89 | –
23 | Cc1cccc(NC(=O)Nc2ccc(Oc3ncnc4ccn(C)c34)cc2)c1 | 72 | 0 | 11 | 5 | 0 | 0 | 0 | 0 | 0 | 2 | –
24 | COc1cc(Nc2nccc(N3CCC(NC(=O)Nc4cccc(C(C)=O)c4)C3)n2)cc(OC)c1OC (stereo not shown) [GSK1379753] | 27 | 0 | 17 | 46 | 0 | 0 | 0 | 0 | 11 | 16 | –
25 | Cc1ccc(C)c(NC(=O)NC2CCN(c3ccnc(Nc4ccc(F)cc4)n3)C2)c1 (stereo not shown) [GSK1379720] | 21 | 0 | 1 | 35 | 0 | 0 | 0 | 0 | 0 | 23 | –
26 | O=C(Nc1cccc(Oc2ccc3nc(NC(=O)C4CC4)cn3n2)c1)c1ccccc1C(F)(F)F | 26 | 0 | 43 | 26 | 0 | 7 | 0 | 11 | 63 | 26 | –
27 | COCCOCCOc1cc2ncc3c4ccc(C#N)cc4[nH]c3c2cc1OC | 1 | 0 | 56 | 7 | 0 | 0 | 55 | 57 | 98.2 | 84 | –
28 | CSc1cccc2c(-c3ccncn3)c(-c3ccc(F)cc3)nn12 [GW514786] | 37 | 0 | 6 | 31 | 0 | 3 | 81 | 0 | 79 | 18 | –
29 | COC(=O)Nc1nc2cc(Oc3ccc(NC(=O)Nc4cc(C(F)(F)F)ccc4F)cn3)ccc2[nH]1.Cl.Cl [GW681170] | 100 | 0 | 29 | 98.3 | 56 | 0 | 0 | 24 | 100 | 42 | –
30 | Cc1occc1-c1ncc(OC[C@@H](N)Cc2c[nH]c3ccccc23)cc1-c1ccc2[nH]nc(C)c2c1.O=C(O)C(F)(F)F [GSK682037] | 25 | 22 | 11 | 43 | 0 | 0 | 0 | 0 | 99.1 | 32 | –
31 | CN(C)S(=O)(=O)c1cc(-c2ccc3nccc(-c4cccc(S(N)(=O)=O)c4)c3c2)cnc1N [GSK1669921] | 35 | 0 | 77 | 25 | 0 | 12 | 100 | 0 | 16 | 57 | –
